The values below come from PubChem BioAssay (NCI).

Test systems include HCT-15 colon; HT29 colon; SNB-75 CNS; SNB-19 CNS; U251 CNS; PC-3 prostate; SK-MEL-5 melanoma; UACC-62 melanoma; LOX IMVI melanoma; SK-MEL-28 melanoma; SK-MEL-2 melanoma; EKVX NSCLC; SN12C renal; UO-31 renal; TK-10 renal; ACHN renal; CAKI-1 renal; A498 renal; CCRF-CEM leukemia; MOLT-4 leukemia.
Holding throughout (test): NCI-60 one-dose screen, 48 h (100 = growth as untreated, 0 = no growth, -100 = all killed)
Holding throughout (settings): 10 µM unless noted

Compounds without any hit were thinned out: in the full panel of roughly 83,000, 20% have a hit.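 Percent growth is the endpoint: 0 to 100 indicates growth inhibition (40 means 60% inhibition), 0 means no net growth, and negative values indicate cell death.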 A number with no mark means an inactive call. Activity calls are given as the source filed them. Rule for the calls: active = growth percent below 10; inactive = the rest.

In the case of `CCOC(=O)Nc1ccc(-c2nc(-c3cccc(OC)c3)c(-c3ccnc(Br)c3)[nH]2)cc1`, the growth was 5.65% (active) in the test on HCT-15 colon; 25.7% in the test with HT29 colon; 32.6% with SNB-75 CNS; 46.1% with SNB-19 CNS; 39% with U251 CNS; 11.2% in the test on PC-3 prostate. In addition, the growth in the test on SK-MEL-5 melanoma was 25.7%; in the test on UACC-62 melanoma, 21.2%; in the test with LOX IMVI melanoma, 4.57% (active); with SK-MEL-28 melanoma, 42%; in the test on SK-MEL-2 melanoma, 38.3%; in the test with EKVX NSCLC it was 30.1%. Further, the growth with SN12C renal was 48.9%; in the test on UO-31 renal it was 16.3%; in the test on TK-10 renal, 71.4%; with ACHN renal, 24.3%; in the test on CAKI-1 renal, 32.7%; with A498 renal, 22.4%. The growth with CCRF-CEM leukemia was 16.7%; in the test with MOLT-4 leukemia, 14.3%.
As for `COc1ccc(C2C(C#N)=C(N)Oc3c2sc2c(C)cccc32)cc1` (stereo not given), the growth in the test with HCT-15 colon was 9.6% (active); in the test with HT29 colon, 6.72% (active); in the test with SNB-75 CNS, -4.52% (active); in the test with SNB-19 CNS it was 26.3%; with U251 CNS, 25.4%; with PC-3 prostate it was 11.3%. The growth in the test with SK-MEL-5 melanoma is 29%; in the test on UACC-62 melanoma it was 19.3%; with LOX IMVI melanoma, 17.2%; with SK-MEL-28 melanoma it was 57.1%; in the test with SK-MEL-2 melanoma, 48.2%; in the test with EKVX NSCLC it was 42.3%. Also, the growth in the test with SN12C renal is 23.9%; in the test with UO-31 renal it was 33.9%; in the test on TK-10 renal, 63.8%; in the test on ACHN renal, 28.3%; in the test on CAKI-1 renal, 3.44% (active); with A498 renal it was -5.44% (active). Further, the growth with CCRF-CEM leukemia is 8% (active); with MOLT-4 leukemia, 12.9%.
`Cc1ccc(-c2nn(C)c(=O)c3noc(-c4ccc(C)cc4)c23)cc1`: the growth with HCT-15 colon is 32.3%; in the test with HT29 colon, 9.47% (active); in the test with SNB-75 CNS, -21.4% (active); with SNB-19 CNS, 32.9%; in the test with U251 CNS, 27.4%; in the test with PC-3 prostate, 26.1%. The growth is 21.5% with SK-MEL-5 melanoma; 38.5% in the test on UACC-62 melanoma; 44.3% in the test on LOX IMVI melanoma; 70.5% in the test on SK-MEL-28 melanoma; 9.26% (active) in the test with SK-MEL-2 melanoma; 56.5% in the test with EKVX NSCLC. Besides, the growth in the test with SN12C renal was 44.1%; in the test on UO-31 renal it was 41.7%; in the test on TK-10 renal, 47.4%; in the test with ACHN renal, 43.5%; with CAKI-1 renal, 37.7%; in the test on A498 renal, 25.6%. The growth was 18.9% in the test on CCRF-CEM leukemia and 55.8% with MOLT-4 leukemia.
Turning to `COc1ccc(CN2c3ccccc3CCc3ccccc32)cc1F`, the growth is 24.9% in the test with HCT-15 colon; 1.59% (active) in the test with HT29 colon; 23.2% in the test on SNB-75 CNS; 39% in the test on SNB-19 CNS; 21.1% in the test with U251 CNS; 24.1% with PC-3 prostate. Further, the growth with SK-MEL-5 melanoma is 19.8%; in the test on UACC-62 melanoma, 24.8%; in the test on LOX IMVI melanoma, 50.2%; in the test with SK-MEL-28 melanoma, 50.8%; with SK-MEL-2 melanoma, 27.2%; in the test with EKVX NSCLC it was 41.1%. Further, the growth with SN12C renal is 39.1%; in the test with UO-31 renal, 43.2%; in the test with TK-10 renal, 62.7%; in the test with ACHN renal, 35.6%; in the test on CAKI-1 renal, 29.7%; in the test on A498 renal, -6.65% (active). Moreover, the figures for the growth in the test on CCRF-CEM leukemia and in the test with MOLT-4 leukemia were 4.49% (active) and 16.2%, respectively.
For the compound `c1cc(-c2nnc(SSc3ncnc4nc[nH]c34)o2)ccn1`, the growth with HCT-15 colon is 37.3%; in the test on HT29 colon it was 18.9%; in the test with SNB-75 CNS it was 56.8%; in the test with SNB-19 CNS, 93.1%; in the test on U251 CNS, 72.4%; with PC-3 prostate, 51%. Further, the growth with SK-MEL-5 melanoma is 72.1%; with UACC-62 melanoma it was 11.8%; with LOX IMVI melanoma it was 9.77% (active); with SK-MEL-28 melanoma, 76.2%; in the test with SK-MEL-2 melanoma, 15.9%; in the test with EKVX NSCLC it was 82.3%. Besides, the growth in the test on SN12C renal was 55.8%; with UO-31 renal it was 30%; with TK-10 renal, 17%; with ACHN renal, 45%; with CAKI-1 renal, -6.89% (active); in the test with A498 renal, 63%. The figures for the growth in the test on CCRF-CEM leukemia and in the test with MOLT-4 leukemia were 21.8% and 18%, respectively.
For the compound `CC1(C)C2CC1C1(/C=N/NC(N)=S)C(C2)C(C#N)(C#N)C1(C#N)C#N` (stereo not given), the growth is 27.5% with HCT-15 colon; 60.6% with HT29 colon; 101% with SNB-75 CNS; 94.8% in the test on SNB-19 CNS; 82.1% in the test with U251 CNS; 70.7% with PC-3 prostate. The growth is 85.6% in the test with SK-MEL-5 melanoma; 78.8% with UACC-62 melanoma; 50.1% in the test on LOX IMVI melanoma; 88.7% in the test with SK-MEL-28 melanoma; 90.3% with SK-MEL-2 melanoma; 93.8% in the test on EKVX NSCLC. Besides, the growth with SN12C renal is 87.6%; with UO-31 renal it was 51.4%; with TK-10 renal it was 116%; with ACHN renal, 44.8%; with CAKI-1 renal, 104%; in the test on A498 renal it was 94.3%. Also, the growth was 16% with CCRF-CEM leukemia and 11.3% in the test on MOLT-4 leukemia.
Consider `COc1ccc2nc(NC(=O)c3cccnc3Nc3ccc(S(N)(=O)=O)cc3)sc2c1`, for which the growth is 94.2% in the test on HCT-15 colon; 106% with HT29 colon; 74.6% in the test with SNB-75 CNS; 99.4% in the test with SNB-19 CNS; 97.4% with U251 CNS; 71.6% in the test on PC-3 prostate. Also, the growth in the test on SK-MEL-5 melanoma is 89.4%; in the test with UACC-62 melanoma, 82.5%; in the test with LOX IMVI melanoma, 100%; in the test on SK-MEL-28 melanoma it was 116%; in the test on SK-MEL-2 melanoma it was 103%; with EKVX NSCLC, 92%. The growth with SN12C renal was 110%; in the test with UO-31 renal, 126%; in the test with TK-10 renal it was 99%; in the test on ACHN renal, 90%; in the test with CAKI-1 renal it was 76.1%; in the test with A498 renal, 93.5%. The results for the growth in the test on CCRF-CEM leukemia and in the test on MOLT-4 leukemia were 59.3% and 63.3%, respectively.
On to `CCOC(=O)C1=C(N)Oc2c(sc3c(C)cccc23)C1c1ccc(F)cc1` (stereo not given), for which the growth is 6.3% (active) with HCT-15 colon; 2.47% (active) in the test with HT29 colon; -4.15% (active) in the test on SNB-75 CNS; 26.3% in the test on SNB-19 CNS; 19.4% in the test with U251 CNS; 12% in the test on PC-3 prostate. For the same compound, the growth with SK-MEL-5 melanoma is 16.3%; in the test with UACC-62 melanoma, 17.4%; in the test on LOX IMVI melanoma, 14%; in the test on SK-MEL-28 melanoma, 56.8%; in the test with SK-MEL-2 melanoma, 42.5%; with EKVX NSCLC it was 44.9%. For the same compound, the growth in the test with SN12C renal is 30.5%; in the test on UO-31 renal it was 40.7%; with TK-10 renal, 76%; in the test with ACHN renal, 30.7%; with CAKI-1 renal it was 2.3% (active); in the test with A498 renal, -5.94% (active). The values for the growth with CCRF-CEM leukemia and in the test on MOLT-4 leukemia were 4.35% (active) and 10.2%, respectively.
